Among the data in PubChem BioAssay (NCATS) are Potency values, retold here.

Molecules are shown by their SMILES. Records with an inconclusive call do not appear. Activity calls are given as the source filed them. Calls come from the whole dose curve; as a rule, active = well fitted cell-killing curve with a large enough effect; inconclusive = small, poorly fitted or top-dose-only effect; inactive = no such curve, though single readings can be large or run the other way.
Potency is the fitted concentration of half-maximal effect.

This assay in a line: qHTS of pediatric cancer cell lines to identify multiple opportunities for drug repurposing: Confirmatory screen for TC32 cells (AID 1347118).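 Note: cells exposed to compound for 48 h before the read; nearly all actives have a fitted effect of over 65% in size.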 The conditions noted are these: TC32 Ewing sarcoma cells viability qHTS; series mostly up to 45.9 µM. The source says:
Drug repurposing or repositioning has been offered as a strategy for drug development in oncology programs. This approach has special potential for childhood cancers and other rare or orphan diseases, where the expected return on new drug development has been a disincentive to pharmaceuticals.
In this project we exploit the poly-pharmacology of drugs to discover new indications via phenotypic screening of a panel of 19 well-characterized cell lines derived from solid tumors seen in children and adolescents. The goal is to identify approved drugs with previously unrecognized anticancer properties that has the potential to reveal new mechanisms and biological processes involved in carcinogenesis or drug resistance. We employed a titration-based paradigm (quantitative high-throughput screening or qHTS), where all compounds were tested at multiple concentrations for their effect on cell viability. Concentration-response curves (CRCs) were derived directly from the primary screen, and both potency and efficacy values were used to identify compounds with robust bioactivity profiles. We screened the NIH Chemical Genomics Center (NCGC) Pharmaceutical Collection (NPC) and Mechanism Interrogation Plate (MIPE) small molecule collections of approved and investigational compounds against these cell lines; and measured metabolically active cells after 48 hours of compound treatment as a proxy for cell viability.
Assay Submitter: Nathalia J. Martinez, National Center for Advancing Translational Sciences, National Institutes of Health, Rockville, MD, USA; email: natalia.martinez@nih.gov
[1] Shen, M et al. Quantitative high-throughput phenotypic screening of pediatric cancer cell lines identifies multiple opportunities for drug repurposing. Oncotarget 2017 Dec 19;9(4):4758-4772. PMID 29435139.
The cells were obtained from University of North Carolina (UNC), Pediatric Preclinical Testing Program (PPT), and Coriell Institute (CI).
qHTS cell viability assay:
Cells were assayed in growth media at a density of 500-1,000 cells/well. Five microliters of cells were dispensed into 1,536-well, white, solid-bottom, TC-treated plates (Greiner Bio One) using a multidrop dispenser and incubated at 37 degrees C, 5% CO2, under a humidified atmosphere for 5 hours. Twenty-three nanoliters of compounds and controls (neutral control DMSO or positive control bortezomib at final concentration of 2.3 uM) were subsequently transferred by Kalypsys pintool. For primary screens, the MIPE collection was tested at 11-point dilutions (final concentrations range from 0.78 nM to 46 µM) and the NPC collection at 8-point dilutions (final concentrations range from 0.59 nM to 46 µM). Compounds tested in follow-up screens were assayed at 11-point dilutions. Cells were incubated for 48 hours, followed by addition of 3 uL of CellTiter-Glo (Promega). After a 15min incubation at room temperature, samples were analyzed for luminescence intensity using a ViewLux High-throughput CCD imager equipped with clear filters.
(In general: qHTS replaces the single test concentration by a dilution series.)
As for `C[C@@H](Oc1cc(-n2cnc3ccc(CN4CCN(C)CC4)cc32)sc1C(N)=O)c1ccccc1C(F)(F)F`, the Potency is 53.7 nM (active). In the case of `CN1CCN(Cc2ccc(NC(=O)Nc3ccc(Oc4cc(NC(=O)C5CC5)ncn4)cc3)cc2C(F)(F)F)CC1` it was 165 nM (active); in that of `CCS(=O)(=O)c1cccc(-c2cc(C(=O)NC3CCN(C)CC3)c(C)c3[nH]c4ncc(C)cc4c23)c1`, 117 nM (active).

As to `Cc1[nH]nc2ccc(-c3cncc(OC[C@@H](N)Cc4ccccc4)c3)cc12`, the Potency was 2930 nM (active). In the case of `Cc1nc2cnc3ccc(C#Cc4cccnc4)cc3c2n1-c1ccc(C(C)(C)C#N)cc1` it was 676 nM (active); in that of `Cc1ccc(NC(=O)C2(c3ccc4c(c3)OC(F)(F)O4)CC2)nc1-c1cccc(C(=O)O)c1`, “inactive”. Take `CC1(C)OC2=C(C(=O)c3ccccc3C2=O)[C@H](NCc2ccccc2)[C@H]1O`: the Potency was 4140 nM (active). In the case of `CNC(=O)c1nn(C)c2c1C(C)(C)Cc1cnc(Nc3ccc(N4CCN(C)CC4)cc3)nc1-2` it was 1650 nM (active). In the case of `CCn1cc(-c2ccnc3[nH]c(-c4cccc(CN(C)C)c4)cc23)c(-c2ccc(NC(=O)N(C)C)cc2)n1` it was 46.5 nM (active); in that of `O=C(O)c1ccc2cc(-c3ccc(O)c(C45CC6CC(CC(C6)C4)C5)c3)ccc2c1`, 585 nM (active). In the case of `CN(C)CC(C)(C)CNc1nn2c(-c3ccccc3)nnc2cc1C1CCC1` it was 18500 nM (active). Take `CC[C@H]1CN2CCc3cc(OC)c(OC)cc3[C@H]2C[C@@H]1C[C@@H]1NCCc2cc(OC)c(OC)cc21`: the Potency is 233 nM (active). In the case of `Nc1ccccc1NC(=O)c1ccc(CNc2nccc(-c3cccnc3)n2)cc1`, the Potency result is “inactive”. In the case of `Cc1c(CN2CCN(S(C)(=O)=O)CC2)sc2c(N3CCOCC3)nc(-c3cnc(N)nc3)nc12` it was 737 nM (active); in that of `CC(C)c1cnn2c(NCc3ccccc3)cc(N[C@@H](CO)[C@H](O)CO)nc12`, 522 nM (active). In the case of `COc1cc2c(Oc3ccc(-c4cnc(Nc5ccc(F)cc5)n(C)c4=O)cc3F)ccnc2cc1OCCCN1CCOCC1` it was 2930 nM (active); in that of `CS(=O)(=O)N1CCN(Cc2cc3nc(-c4cccc5[nH]ncc45)nc(N4CCOCC4)c3s2)CC1`, 1350 nM (active).

Turning to `COc1cccc(-c2ccc(NC(=O)C3=C(C(=O)O)CCC3)c(F)c2)c1`, the Potency was 18500 nM (active). In the case of `Cc1cc(Nc2cc(N3CCN(C)CC3)nc(Sc3ccc(NC(=O)C4CC4)cc3)n2)n[nH]1`, the Potency is 92.8 nM (active). In the case of `Cc1ccc(C(=O)Nc2ccc(CN3CCN(C)CC3)c(C(F)(F)F)c2)cc1C#Cc1cnc2cccnn12` it was 3.7 nM (active); in that of `Cc1ccc2nc(NC(=O)CSc3nc4c(c(=O)n3-c3ccccc3)SCC4)sc2c1`, 8270 nM (active).

As for `COc1cc2nccc(Oc3ccc(NC(=O)C4(C(=O)Nc5ccc(F)cc5)CC4)cc3)c2cc1OC`, the Potency was 18500 nM (active). In the case of `C[C@@H](Oc1cc(-c2cnn(C3CCNCC3)c2)cnc1N)c1c(Cl)ccc(F)c1Cl` it was 4650 nM (active); in that of `CCC1=C[C@@H]2CN(C1)Cc1c([nH]c3ccccc13)[C@@](C(=O)OC)(c1cc3c(cc1OC)N(C)[C@@H]1[C@@](O)(C(=O)OC)[C@H](OC(C)=O)[C@]4(CC)C=CCN5CC[C@]31[C@@H]54)C2`, 6570 nM (active); in that of `COC(=O)c1ccc2c(C(=Nc3ccc(N(C)C(=O)CN4CCN(C)CC4)cc3)c3ccccc3)c(O)[nH]c2c1`, 18500 nM (active). In the case of `CNC(=O)CN1CCC(Oc2cc3c(Nc4cccc(Cl)c4F)ncnc3cc2OC)CC1` it was 1040 nM (active); in that of `CCCCc1nc2cc(C=CC(=O)NO)ccc2n1CCN(CC)CC`, 1310 nM (active); in that of `Cn1c2ccccc2c2c3c(c4c5ccccc5n(CCC#N)c4c21)CNC3=O`, 4140 nM (active).

`Cc1ccc(C(=O)Nc2cccc(C(F)(F)F)c2)cc1-c1ccc2nc(NCCN3CCOCC3)ncc2c1`: the Potency was 6570 nM (active). In the case of `O=c1[nH]nc(Sc2ncc([N+](=O)[O-])s2)n1-c1ccc2c(c1)OCCO2` it was 6570 nM (active). In the case of `COc1ccc(OC)c(-c2nnc3ccc(-c4ccc(OC)c(O[C@@H]5CCOC5)c4)nn23)c1` it was 2930 nM (active); in that of `Nc1ncnc2c1c(-c1cnc3[nH]ccc3c1)nn2C1CCCC1`, 1470 nM (active); in that of `CC(=O)OCC(=O)[C@@]1(O)[C@H](C)C[C@H]2[C@@H]3C=C(C)C4=Cc5c(cnn5-c5ccccc5)C[C@]4(C)[C@@H]3[C@@H](O)C[C@@]21C`, 4140 nM (active).

In the case of `O=C(Nc1cc(C(F)(F)F)cc(C(F)(F)F)c1)c1cc(Cl)ccc1O`, the Potency was 2930 nM (active). Take `COc1cccc2c(NCc3ccccc3)nc(-n3c(N)nc4ccccc43)nc12`: the Potency was 7370 nM (active).

Turning to `CNC(=O)c1ccc(N2C(=S)N(c3cnc(C#N)c(C(F)(F)F)c3)C(=O)C23CCC3)cc1F`, the Potency entry is “inactive”. In the case of `CC(C)C[C@H](NC(=O)CNC(=O)c1cc(Cl)ccc1Cl)B(O)O` it was “inactive”; in that of `COc1cccc(Nc2c(C(N)=O)cnc3c(C)cc(S(=O)(=O)c4cccc(C(=O)N(C)C)c4)cc23)c1`, 512 nM (active); in that of `C=C1C(=CC=C2CCC[C@]3(C)[C@@H]([C@H](C)C=C[C@H](C)C(C)C)CC[C@@H]23)C[C@@H](O)C[C@@H]1O`, 23300 nM (active). In the case of `Cc1cc(Nc2cc(NC(=O)c3c(Cl)cccc3Cl)ccn2)nc(N)n1` it was 827 nM (active).
